B1: unnamed (peptide)
chain: RSVKRPRRAPRPVVS

Each binder was assayed against AgAbp1 (assay: SPOT peptide array binding signal intensity (averaged, normalized) (arbitrary units (background-subtracted, floor 0; scale differs between SH3 domains)); higher = stronger binding of the SH3 domain to the peptide).
Procedure, shortened: (§1)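 GST-fused SH3 domains, from four yeast species, were produced in E. coli BL21(DE3) and captured on glutathione Sepharose. Membranes of cellulose carrying synthetic 15-mer peptides, in which cysteines had been replaced by serines, were exposed to each domain at 10 μg/ml overnight at 4°C in TBS-based blocking buffer. After anti-GST antibody, an HRP anti-mouse secondary and luminol, spots were imaged and quantified using Genespotter. Binding signal is normalized and background-subtracted spot intensity, averaged over replicates, in arbitrary units that differ between domains.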

Binder | SPOT peptide array binding signal intensity
B1 | 124

These binders were tested against AgBbc1 in the same assay as above.
Procedure, shortened: as §1

Binder | SPOT peptide array binding signal intensity
B1 | 434

These binders were tested against AgBem1-D1 in the same assay as above.
Procedure, shortened: as §1

Binder | SPOT peptide array binding signal intensity
B1 | 116

What follows are binders tested against AgBzz1-D1 in the same assay as above.
Procedure, shortened: as §1

Binder | SPOT peptide array binding signal intensity
B1 | 54.5

These binders were tested against AgBzz1-D2 in the same assay as above.
Procedure, shortened: as §1

Binder | SPOT peptide array binding signal intensity
B1 | 19

Each binder was assayed against AgCyk3 in the same assay as above.
Procedure, shortened: as §1

Binder | SPOT peptide array binding signal intensity
B1 | 2

Each binder was assayed against AgFus1 in the same assay as above.
Procedure, shortened: as §1

Binder | SPOT peptide array binding signal intensity
B1 | 372

The binders below were run against AgHof1 in the same assay as above.
Procedure, shortened: as §1

Binder | SPOT peptide array binding signal intensity
B1 | 49

Each binder was assayed against AgHse1 in the same assay as above.
Procedure, shortened: as §1

Binder | SPOT peptide array binding signal intensity
B1 | 592

The binders below were run against AgLsb1 in the same assay as above.
Procedure, shortened: as §1

Binder | SPOT peptide array binding signal intensity
B1 | 4.5

What follows are binders tested against AgLsb4 in the same assay as above.
Procedure, shortened: as §1

Binder | SPOT peptide array binding signal intensity
B1 | 150

Each binder was assayed against AgMyo5 in the same assay as above.
Procedure, shortened: as §1

Binder | SPOT peptide array binding signal intensity
B1 | 1.25

What follows are binders tested against AgNbp2 in the same assay as above.
Procedure, shortened: as §1

Binder | SPOT peptide array binding signal intensity
B1 | 908

Each binder was assayed against AgRvs167 in the same assay as above.
Procedure, shortened: as §1

Binder | SPOT peptide array binding signal intensity
B1 | 2.17

Each binder was assayed against AgSho1 in the same assay as above.
Procedure, shortened: as §1

Binder | SPOT peptide array binding signal intensity
B1 | 5

The binders below were run against AgSla1-D1-D2 in the same assay as above.
Procedure, shortened: as §1

Binder | SPOT peptide array binding signal intensity
B1 | 15

The binders below were run against AgSla1-D3 in the same assay as above.
Procedure, shortened: as §1

Binder | SPOT peptide array binding signal intensity
B1 | 6.25

Each binder was assayed against CaAbp1-D1 in the same assay as above.
Procedure, shortened: as §1

Binder | SPOT peptide array binding signal intensity
B1 | 586

The binders below were run against CaAbp1-D2 in the same assay as above.
Procedure, shortened: as §1

Binder | SPOT peptide array binding signal intensity
B1 | 430

Each binder was assayed against CaBbc1 in the same assay as above.
Procedure, shortened: as §1

Binder | SPOT peptide array binding signal intensity
B1 | 663

These binders were tested against CaBem1-D1 in the same assay as above.
Procedure, shortened: as §1

Binder | SPOT peptide array binding signal intensity
B1 | 140

What follows are binders tested against CaBzz1-D1 in the same assay as above.
Procedure, shortened: as §1

Binder | SPOT peptide array binding signal intensity
B1 | 108

What follows are binders tested against CaBzz1-D2 in the same assay as above.
Procedure, shortened: as §1

Binder | SPOT peptide array binding signal intensity
B1 | 165

What follows are binders tested against CaCyk3 in the same assay as above.
Procedure, shortened: as §1

Binder | SPOT peptide array binding signal intensity
B1 | 106

What follows are binders tested against CaFus1 in the same assay as above.
Procedure, shortened: as §1

Binder | SPOT peptide array binding signal intensity
B1 | 208

These binders were tested against CaHof1 in the same assay as above.
Procedure, shortened: as §1

Binder | SPOT peptide array binding signal intensity
B1 | 2

The binders below were run against CaHse1 in the same assay as above.
Procedure, shortened: as §1

Binder | SPOT peptide array binding signal intensity
B1 | 47.5

What follows are binders tested against CaLsb1 in the same assay as above.
Procedure, shortened: as §1

Binder | SPOT peptide array binding signal intensity
B1 | 0.75

Each binder was assayed against CaLsb4 in the same assay as above.
Procedure, shortened: as §1

Binder | SPOT peptide array binding signal intensity
B1 | 1720

What follows are binders tested against CaMyo5 in the same assay as above.
Procedure, shortened: as §1

Binder | SPOT peptide array binding signal intensity
B1 | 2

Each binder was assayed against CaNbp2 in the same assay as above.
Procedure, shortened: as §1

Binder | SPOT peptide array binding signal intensity
B1 | 1160

The binders below were run against CaRvs167 in the same assay as above.
Procedure, shortened: as §1

Binder | SPOT peptide array binding signal intensity
B1 | 20.3

These binders were tested against CaRvs167-3 in the same assay as above.
Procedure, shortened: as §1

Binder | SPOT peptide array binding signal intensity
B1 | 26.5

These binders were tested against CaSho1 in the same assay as above.
Procedure, shortened: as §1

Binder | SPOT peptide array binding signal intensity
B1 | 198

These binders were tested against CaSla1-D1-D2 in the same assay as above.
Procedure, shortened: as §1

Binder | SPOT peptide array binding signal intensity
B1 | 990

Each binder was assayed against CaSla1-D3 in the same assay as above.
Procedure, shortened: as §1

Binder | SPOT peptide array binding signal intensity
B1 | 0.5

What follows are binders tested against ScAbp1 in the same assay as above.
Procedure, shortened: as §1

Binder | SPOT peptide array binding signal intensity
B1 | 113

These binders were tested against ScBbc1 in the same assay as above.
Procedure, shortened: as §1

Binder | SPOT peptide array binding signal intensity
B1 | 306

What follows are binders tested against ScBem1-D1 in the same assay as above.
Procedure, shortened: as §1

Binder | SPOT peptide array binding signal intensity
B1 | 46.5

What follows are binders tested against ScBzz1-D1 in the same assay as above.
Procedure, shortened: as §1

Binder | SPOT peptide array binding signal intensity
B1 | 11.5

These binders were tested against ScBzz1-D2 in the same assay as above.
Procedure, shortened: as §1

Binder | SPOT peptide array binding signal intensity
B1 | 26

Each binder was assayed against ScCyk3 in the same assay as above.
Procedure, shortened: as §1

Binder | SPOT peptide array binding signal intensity
B1 | 32

These binders were tested against ScFus1 in the same assay as above.
Procedure, shortened: as §1

Binder | SPOT peptide array binding signal intensity
B1 | 260

These binders were tested against ScHof1 in the same assay as above.
Procedure, shortened: as §1

Binder | SPOT peptide array binding signal intensity
B1 | 5.25

Each binder was assayed against ScHse1 in the same assay as above.
Procedure, shortened: as §1

Binder | SPOT peptide array binding signal intensity
B1 | 1150

What follows are binders tested against ScLsb1 in the same assay as above.
Procedure, shortened: as §1

Binder | SPOT peptide array binding signal intensity
B1 | 156

These binders were tested against ScLsb2 in the same assay as above.
Procedure, shortened: as §1

Binder | SPOT peptide array binding signal intensity
B1 | 31.5

What follows are binders tested against ScLsb3 in the same assay as above.
Procedure, shortened: as §1

Binder | SPOT peptide array binding signal intensity
B1 | 3170

What follows are binders tested against ScLsb4 in the same assay as above.
Procedure, shortened: as §1

Binder | SPOT peptide array binding signal intensity
B1 | 192

These binders were tested against ScMyo3 in the same assay as above.
Procedure, shortened: as §1

Binder | SPOT peptide array binding signal intensity
B1 | 1

The binders below were run against ScMyo5 in the same assay as above.
Procedure, shortened: as §1

Binder | SPOT peptide array binding signal intensity
B1 | 4.25

The binders below were run against ScNbp2 in the same assay as above.
Procedure, shortened: as §1

Binder | SPOT peptide array binding signal intensity
B1 | 2270

These binders were tested against ScPex13 in the same assay as above.
Procedure, shortened: as §1

Binder | SPOT peptide array binding signal intensity
B1 | 2.75

These binders were tested against ScRvs167 in the same assay as above.
Procedure, shortened: as §1

Binder | SPOT peptide array binding signal intensity
B1 | 75

The binders below were run against ScSho1 in the same assay as above.
Procedure, shortened: as §1

Binder | SPOT peptide array binding signal intensity
B1 | 344

These binders were tested against ScSla1-D1-D2 in the same assay as above.
Procedure, shortened: as §1

Binder | SPOT peptide array binding signal intensity
B1 | 839

What follows are binders tested against ScSla1-D3 in the same assay as above.
Procedure, shortened: as §1

Binder | SPOT peptide array binding signal intensity
B1 | 15.8

These binders were tested against SpAbp1-D1 in the same assay as above.
Procedure, shortened: as §1

Binder | SPOT peptide array binding signal intensity
B1 | 146

What follows are binders tested against SpBbc1 in the same assay as above.
Procedure, shortened: as §1

Binder | SPOT peptide array binding signal intensity
B1 | 12

Each binder was assayed against SpBzz1-D1 in the same assay as above.
Procedure, shortened: as §1

Binder | SPOT peptide array binding signal intensity
B1 | 250

These binders were tested against SpBzz1-D2 in the same assay as above.
Procedure, shortened: as §1

Binder | SPOT peptide array binding signal intensity
B1 | ≤ 0

Each binder was assayed against SpCyk3 in the same assay as above.
Procedure, shortened: as §1

Binder | SPOT peptide array binding signal intensity
B1 | 2

The binders below were run against SpHof1 in the same assay as above.
Procedure, shortened: as §1

Binder | SPOT peptide array binding signal intensity
B1 | 268

What follows are binders tested against SpHof1-2 in the same assay as above.
Procedure, shortened: as §1

Binder | SPOT peptide array binding signal intensity
B1 | 7

What follows are binders tested against SpHof1-3 in the same assay as above.
Procedure, shortened: as §1

Binder | SPOT peptide array binding signal intensity
B1 | 748

What follows are binders tested against SpHse1 in the same assay as above.
Procedure, shortened: as §1

Binder | SPOT peptide array binding signal intensity
B1 | 234

These binders were tested against SpLsb1 in the same assay as above.
Procedure, shortened: as §1

Binder | SPOT peptide array binding signal intensity
B1 | 214

What follows are binders tested against SpLsb4 in the same assay as above.
Procedure, shortened: as §1

Binder | SPOT peptide array binding signal intensity
B1 | 2230

These binders were tested against SpMyo1 in the same assay as above.
Procedure, shortened: as §1

Binder | SPOT peptide array binding signal intensity
B1 | 16

Each binder was assayed against SpNbp2 in the same assay as above.
Procedure, shortened: as §1

Binder | SPOT peptide array binding signal intensity
B1 | 412

These binders were tested against SpPex13 in the same assay as above.
Procedure, shortened: as §1

Binder | SPOT peptide array binding signal intensity
B1 | 10.5

What follows are binders tested against SpRvs167 in the same assay as above.
Procedure, shortened: as §1

Binder | SPOT peptide array binding signal intensity
B1 | 11.2

Each binder was assayed against SpSla1-D1-D2 in the same assay as above.
Procedure, shortened: as §1

Binder | SPOT peptide array binding signal intensity
B1 | ≤ 0

The binders below were run against SpSla1-D3 in the same assay as above.
Procedure, shortened: as §1

Binder | SPOT peptide array binding signal intensity
B1 | 3

From the supplement of paper PMC4466140
